Screens deposited in PubChem BioAssay by The Scripps Research Institute Molecular Screening Center.
Hits are enriched below; roughly 2.4% of the tested compounds scored in any of these assays.
M1 PAM parental = M1 PAM counterscreen hit in parental CHO-K1 cells. ATP EC20, Fluo-8 calcium fluorescence; 0% at ATP EC20, 100% at ATP max. activation, % at 3 µM. 0.02% of 360,000 active;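 active = activation above the run cutoff, the mean activation of all test compounds plus 3 SD, cut at about 40% in these data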;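 note: peak over basal fluorescence ratio in a 140 s read after ATP addition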
M1 ag parental = nonselective activator or artifact in parental CHO-K1 cells; Fluo-8 calcium fluorescence; scaled to maximal ATP response, vehicle zero; AID 602248; 0.48% of 360,000 active; activation, % at 3 µM; in the data active = activation above about 15%;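 note: untransfected CHO-K1 host cells lacking M1 receptor as counterscreen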
CHRM1 PAM = positive allosteric modulators of human M1 muscarinic receptor; P11229; activation, % at 3 µM; CHO-K1 hM1, Fluo-8 calcium fluorescence, ACh EC20; 0% = ACh EC20, 100% = maximal ACh; 0.088% of 360,000 active; AID 588819; in the data active = activation above about 19%, passing the limit was not always enough
Target sequence (P11229 whole entry, looked up): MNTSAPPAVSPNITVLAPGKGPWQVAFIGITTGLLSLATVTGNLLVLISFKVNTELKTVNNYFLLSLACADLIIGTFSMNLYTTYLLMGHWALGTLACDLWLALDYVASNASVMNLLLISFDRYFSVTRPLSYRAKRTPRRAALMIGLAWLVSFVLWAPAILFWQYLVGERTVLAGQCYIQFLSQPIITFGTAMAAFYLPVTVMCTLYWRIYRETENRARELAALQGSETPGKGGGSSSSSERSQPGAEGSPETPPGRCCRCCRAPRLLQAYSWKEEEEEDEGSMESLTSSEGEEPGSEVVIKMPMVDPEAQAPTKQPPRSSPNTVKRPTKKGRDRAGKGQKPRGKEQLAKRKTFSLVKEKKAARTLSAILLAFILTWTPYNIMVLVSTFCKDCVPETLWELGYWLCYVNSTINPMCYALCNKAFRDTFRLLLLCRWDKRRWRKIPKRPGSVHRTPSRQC
CHO-K1 Ca antag = M1 antagonist counterscreen hit in parental CHO-K1 cells; ATP-induced calcium, Fluo-8 fluorescence; inhibition, % at 3 µM; 0.6% of 360,000 active;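 active = inhibition above a per-plate cutoff, the plate's mean sample inhibition plus 3 SD, cut at about 24% in these data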
M1 antag = blocks human M1 muscarinic receptor. P11229. CHO-K1 hM1, Fluo-8 calcium fluorescence, ACh EC80 antagonist. inhibition, % at 3 µM. 1.3% of 360,000 active;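 active = percent inhibition above its own plate's cutoff, namely the mean of that plate's compound wells plus 3 SD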;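 note: peak over basal fluorescence ratio during 140 s after agonist addition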
CHRM1 agonist = agonists of human M1 muscarinic receptor. P11229. CHO-K1 hM1, Fluo-8 calcium fluorescence, agonist mode; 0% DMSO, 100% acetylcholine EC100. activation, % at 3 µM. 0.33% of 360,000 active. AID 588814;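 active = activation above the run's mean compound activation plus 3 SD, cut at about 16% in these data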;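 note: peak over basal fluorescence ratio within a 140 s kinetic read after compound addition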
Each line names hits and unclear results; the compound was inactive in the other large screens.

Cc1c(-n2c(-c3ccccc3)nc3ccccc3c2=O)c(=O)n(-c2ccccc2)n1C	M1 ag parental 20.6
NS(=O)(=O)c1ccc(CNc2ncnc3sccc23)cc1	none
Cc1ccc(-c2ccc(CN3C(C)C(=O)N(Cc4cn(CC5CCCCC5)nn4)CCS3(=O)=O)cc2)cc1 (stereo not given)	none
CCCCn1cnc2c(oc3nc4c(cc32)CCCC4)c1=O	none
CC(=O)Nc1ccc(Br)c2ccccc12	none
COc1ccc2nc3n(c(=O)c2c1)-c1ncccc1C(=O)NC3Cc1ccccc1 (stereo not given)	none
C=CCNC(=O)c1ccccc1NC(=O)Cc1ccccc1[N+](=O)[O-]	none
CN(C)CCNC(=O)C(c1ccccc1)c1ccccc1	none
CC(C(=O)c1ccc(-c2ccccc2)cc1)[n+]1cccc(NC(=O)c2ccccc2)c1 (stereo not given)	M1 antag 50
Cn1c(N)c(C(=O)CSc2nc(C3CC3)n(-c3ccccc3)n2)c(=O)n(C)c1=O	CHRM1 agonist 22
CCOC(=O)C1CCCN(C(=O)c2ccc(S(=O)(=O)N3CCOCC3)cc2)C1 (stereo not given)	none
COc1ccc(C2(c3ccc(OC)cc3)NC(=O)N(CC(=O)Nc3cc(C)ccc3OC)C2=O)cc1	none
CN(C)CCNC(=O)c1ccc2c(c1)NC(=O)c1ccccc1S2	none
O=C(NC(=S)Nc1ccccc1Br)C1CCC1	none
CCSc1nsc(NC(=O)Nc2ccccc2Cl)n1	CHO-K1 Ca antag 27.9
Cc1cc(C)c(C(=O)c2ccc(C(=O)N3CCCCC3)cc2)c(C)c1	M1 ag parental 28, CHRM1 agonist 36
COc1cccc(CN(C)C(=O)C2CCC(=O)N(Cc3cccc(F)c3)C2)c1 (stereo not given)	none
N#CC1=C(N2CCCCC2)c2cc3c(n2C1=O)CCCC3	M1 antag 34.8
Oc1ccc(Cl)cc1/C=N/c1nccs1	none
Cn1c(CN2CCCC(C(=O)c3ccc4c(c3)OCO4)C2)nc2ccccc21 (stereo not given)	none
c1ccc(CCCN2CCOCC2)cc1	none
CCN(CC)c1ncnc2c1ncn2[C@H]1CN(Cc2ccccc2)C[C@@H](CO)O1	none
CCCCCCSc1ccc([C@H]2N[C@@](C)(C(=O)OC)[C@H]3C(=O)N(C)C(=O)[C@@H]23)cc1	M1 antag 36
O=C(NCc1cc(C(F)(F)F)cc(C(F)(F)F)c1)c1cc(-c2cc(F)ccc2OCC2CCCO2)n[nH]1 (stereo not given)	none
Cc1ccc(-c2nc(COC(=O)C3=NN(c4ccccc4)C(=O)CC3)cs2)cc1	none
CC1CN(C(=O)COC(=O)Cc2c(F)cccc2Cl)CC(C)O1 (stereo not given)	none
COc1ccc(NC(=O)CCN2CCN(S(=O)(=O)c3cc(Cl)ccc3OC)CC2)cc1	M1 PAM parental 62.2
O=C(Nc1ccccc1)c1nc[nH]c1C(=O)NCCNC(=O)c1[nH]cnc1C(=O)Nc1ccccc1	M1 antag 25
CC(C)(C)C(=O)OC/C(N)=N/OC(=O)c1ccc(Cl)cc1	M1 ag parental 16
O=C(CC(Cc1ccccc1)C(=O)O)Nc1ccc(Cl)c(Cl)c1 (stereo not given)	none
CCN(CC1CCCN(CCc2cccc(F)c2)C1)C(=O)c1ccoc1C (stereo not given)	none
O=c1c2ccc([N+](=O)[O-])cc2ncn1CCOc1ccc(Cl)cc1	M1 antag 44
Cc1cc(N2CCCC2)ccc1/C=C1\NC(=S)N(C)C1=O	M1 ag parental 17, CHRM1 agonist 23
CN1C(=S)N(c2cccnc2)C(=O)/C1=C\c1ccc(N(C)C)cc1	M1 ag parental 21.0, M1 antag 44.2, CHRM1 agonist 39.4
CC(=O)c1c(C)[nH]c(C(=O)OCC(=O)Nc2cccc(S(=O)(=O)N(C)C)c2)c1C	none
COc1ccc(C(CNC(=O)c2cc(S(=O)(=O)NCc3ccccc3)ccc2C)N2CCOCC2)cc1 (stereo not given)	CHO-K1 Ca antag 28
O=C(CCc1nc2ccccc2c(=O)[nH]1)NCCN1C(=O)S/C(=C\c2ccc(Cl)cc2Cl)C1=O	M1 antag 26.1
CSc1ncc(CN2CCN(C3CCCC3)C(CCO)C2)cn1 (stereo not given)	M1 antag 33.5
CC(C)CC(C(=O)NC(C)(C)C)N(Cc1cccs1)C(=O)c1snc(C(N)=O)c1N (stereo not given)	none
CSc1ncc(CN2CCN(CC=C(C)C)C(CCO)C2)cn1 (stereo not given)	M1 antag 27.4
CCOC(=O)C1CCN(C(=O)COc2ccc(Cl)cc2Cl)CC1	CHO-K1 Ca antag 24.2
Cc1cc2oc(C(=O)NCc3ccccc3)cc(=O)c2cc1C	M1 antag 81
O=S(=O)(Nc1nc2ccccc2[nH]1)c1ccc(Cl)cc1	M1 antag 70
CCC(=O)Nc1ccc(-c2cc3ccccc3oc2=O)cc1	CHO-K1 Ca antag 24.8
CCOc1ccc(N2CC(O)(c3cccs3)[N+]3=C2CCCC3)cc1 (stereo not given)	M1 antag 41
CC1CCCCC1NC(=O)c1cccc(N2C(=O)C3C4C=CC(C4)C3C2=O)c1 (stereo not given)	none
C#CCOCCOCCOCCNc1nc(N2CCN(C(=O)CCCCCCCCCCNC(=O)Cn3cc(CCCCCN)nn3)CC2)nc(N2CCN(C(=O)CCCCCCCCCCNC(=O)[C@@H](CCC(=O)O)n3cc(CCCCCN)nn3)CC2)n1	none
CCc1ccc(-n2cc(-c3ccc(F)cc3)[n+]3c2SCCC3)cc1	M1 antag 52
c1ccc(-c2nn3c(C4CCCCC4)nnc3s2)nc1	none
Cn1c(=O)oc2cc(S(=O)(=O)N3CCCC(C(=O)NCc4cccs4)C3)ccc21 (stereo not given)	CHO-K1 Ca antag 27
COc1cc(/C=N/NC(=O)c2ccc(CN3c4cccc5cccc(c45)S3(=O)=O)cc2)cc(OC)c1O	none
Cc1cccc(CCNC(=O)CNS(=O)(=O)c2ccc3nc(C)sc3c2)c1	none
O=C(NCc1ccccn1)c1ccc(OC2CCN(Cc3ccc(CO)o3)CC2)cc1	none
COc1ccc(N2C[C@H](C)[C@@H](CC(=O)Nc3ccc(Br)cc3)C2=O)cc1	CHO-K1 Ca antag 24.6
CCOC(=O)c1cc(-c2ccccc2)nc2nc(N(CC)CC)sc12	none
COc1cccc(CNc2ccc3c(c2)CCC3)c1	none
C=CCOc1ccc(/C=C\c2nc(O)c([N+](=O)[O-])c(=O)[nH]2)cc1OCC	CHRM1 PAM 27
COc1cccc(Cn2nnc(C(=O)Nc3cc(C)ccc3OC)c2N)c1	CHO-K1 Ca antag 25.8
COc1ccccc1Cc1c(-c2ccccc2)nc2cc(C)c(Br)c(C)n12	none (no result: CHRM1 PAM, M1 antag, CHRM1 agonist)
CN1CCN(C(CNC(=O)C(=O)NC2CCCC2)c2ccc(F)cc2)CC1 (stereo not given)	CHO-K1 Ca antag 53
CCOC(=O)c1ccc(NC(=O)COC)cc1	none
C[C@@H]1CN(C2CCN(Cc3nc(C(c4ccccc4)c4ccccc4)no3)CC2)C[C@H](C)O1	none
CCCCN(C(=O)C1CCC1)c1c(N)n(CCC)c(=O)[nH]c1=O	none
O=C(Cc1ccc([N+](=O)[O-])cc1)Nc1cc(C(F)(F)F)cc(C(F)(F)F)c1	CHO-K1 Ca antag 29
